The source of these data is PubChem BioAssay.

Test [1] can be described thus: differential killing of epithelial or mesenchymal cells, primary screen, imaging, PC-3E GFP, TEM4-18 mCherry, co-culture (AID 1345086;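 active means compounds killing one labelled cell type while sparing the other, by normalised counts and ratio limits, not self-fluorescent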;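 on all read-outs here: cells exposed to compound for 72 h before imaging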;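 on red/green cell ratio (normalised): normalised mesenchymal count divided by normalised epithelial count so high means epithelial killing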). Particulars: imaging cell counts, at 1 µM; for red/green cell ratio (normalised): actives lie on both sides, counts scaled to control wells, 1 = unselective.
Test [2] in a line: growth inhibition of DIPG glioma cells, dose response, cell-based, SU-DIPG-XIII, MIPE4.0, CellTiter-Glo, qHTS (AID 1347061; cut-off not given, nearly all actives have AC50 up to about 37 µM;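 further: cells exposed to compound for 48 hours before readout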). Conditions: SU-DIPG-XIII viability, CellTiter-Glo ATP luminescence.
The nature of test [3]: growth inhibition of DIPG glioma cells, dose response, cell-based, SU-DIPG-IV, MIPE4.0, CellTiter-Glo, qHTS (AID 1347063; cut-off not given, nearly all actives have AC50 up to about 30 µM;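 further: compound exposure lasted 48 hours before the viability readout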). Conditions: SU-DIPG-IV viability, CellTiter-Glo ATP luminescence. (Cellular ATP, detected with luciferase, serves as a proxy for viable cell number.)
Test [4] in a line: SU-DIPG-VI glioma cell viability, MIPE4.0 library, CellTiter-Glo luminescence, qHTS (AID 1347066; cut-off not given, nearly all actives have AC50 up to about 30 µM;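 further: cells exposed to compound for 48 hours before readout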). Conditions: CellTiter-Glo ATP luminescence.
Test [5] in a line: SU-DIPG-XXV glioma cell viability, MIPE5.0 library, qHTS (AID 1347068; cut-off not given, nearly all actives have IC50 up to about 30 µM). (qHTS replaces the single test concentration by a dilution series.)
Test [6] in a line: sensitizers of A549 cells to miR-34 induction, primary screen, imaging, A549 dox-inducible miR-34, nuclei and caspase counts (AID 1347080;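 active means compounds whose cell count with miR-34 switched on is under 0.7 times the count with it off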). Particulars: A549 miR-34 inducible, Hoechst nuclei count, 48 h.
Test [7] is described as follows: liver-stage malaria parasite growth inhibition, primary screen, cell-based, HepG2, luciferase luminescence, HepG2 viability (AID 624349; in the data active means parasite load remaining mostly below about 12%, no sharp cut-off; inactive means mostly above about 10%;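 further: 100% = mean of DMSO negative control wells on the same plate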). Conditions: P. berghei liver stage in HepG2, luciferase luminescence, concentration not given here; parasite load remaining: stronger effect = lower value; viability: measured here: HepG2 viability without parasites.
Test [8] can be described thus: growth inhibition of DIPG glioma cells, dose response, cell-based, SU-DIPG-XVII, MIPE5.0, CellTiter-Glo, qHTS (AID 1347060; cut-off not given, nearly all actives have AC50 up to about 26 µM). Particulars: SU-DIPG-XVII viability, CellTiter-Glo ATP luminescence.
Test [9] is described as follows: viability loss in pontine glioma line – cell-based, SU-DIPG-XXV, MIPE5.0, CellTiter-Glo, qHTS, dose response (AID 1347065; cut-off not given, nearly all actives have AC50 up to about 26 µM;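 further: cells exposed to compound for 48 hours before ATP readout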). Conditions: CellTiter-Glo ATP luminescence.
The nature of test [10]: JHH-DIPG-1 glioma cell viability, MIPE5.0 library, CellTiter-Glo luminescence, qHTS (AID 1347067; cut-off not given, nearly all actives have AC50 up to about 26 µM;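 further: cells exposed to compound for 48 hours before readout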). Conditions: JHH-DIPG-1 glioma viability, CellTiter-Glo ATP luminescence.
Test [11] can be described thus: circadian clock period modulators, cell-based, LOPAC library, luminescence reporter (AID 2774).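 Further: values are relative to mean of DMSO wells on each plate.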 Particulars: circadian reporter cells, at 7 µM, actives lie on both sides.
Test [12] concerns Hepatitis C virus NS3 helicase. Briefly: HCV NS3 helicase inhibitors, primary screen, biochemical, fluorescence polarization, LOPAC1280 library (AID 687035; in the data active means inhibition above about 37%). Conditions: Purified HCV NS3 helicase, Cy5-dT15 ssDNA binding fluorescence polarization; stronger effect = higher value; concentration not given here.
Test [13] in a line: Cy5 fluorescence quenching or enhancement artefacts, artefact control for HCV NS3 helicase inhibitor project, biochemical, LOPAC1280 (AID 687037). Conditions: Cy5-DNA-NS3h complex fluorescence interference counterscreen. (A counterscreen serves to expose hits that act by an unwanted route or on another target.)
A short description of test [14]: growth inhibition of DIPG glioma cells, dose response, cell-based, JHH-DIPG-1, MIPE4.0, CellTiter-Glo, qHTS (AID 1347062; cut-off not given, nearly all actives have AC50 up to about 27 µM). Particulars: JHH-DIPG-1 viability, CellTiter-Glo ATP luminescence.
Test [15] is described as follows: phospholipid biosynthesis inhibitors in animal cells, primary screen, cell-based, LOPAC library, screen 4 (AID 1347384). Particulars: phospholipid biosynthesis inhibition screen, at 10 µM.
Test [16] is described as follows: viability rescue of complex I mutant cybrids, primary screen, cell-based, galactose medium, ATP luminescence (AID 1645843;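 active means z-score of at least 1.8 in each of two replicates, scored against plate mean and spread of sample wells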;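 further: positive z means more ATP and so rescue of galactose-driven cybrid death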). Conditions: complex I mutant cybrid cells, 72 h, stronger effect = higher value.
Test [17] relates to Aerobactin synthetase IucA (Klebsiella pneumoniae). Put plainly: IucA aerobactin synthetase inhibitors, biochemical, Tocris library, absorbance (AID 1345561).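 Further: 100% = enzyme without compound and 0% = no enzyme.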 Conditions: purified IucA enzyme assay, absorbance (OD) read-out; stronger effect = lower value;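 tested at 8 µM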.
Test [18] is described as follows: inhibitors of Cryptococcus chitosan production, flow cytometry, Cibacron Brilliant Red staining (AID 1347148).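 Further: compound exposure lasted three days at 37 degrees C.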 Conditions: Cryptococcus neoformans chitosan, stronger effect = lower value; at 10 µM unless noted.
Test [19] in a line: survival rescue of mitochondrial mutant cells in low glucose, primary screen, MELAS cybrids, Rieske KO mouse fibroblasts, CellTiter-Glo (AID 1508586;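 active means mean z-score across replicates of 1.96 or higher in either the MELAS or the Rieske mutant cell line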;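 further: z relative to plate mean and SD of compound and empty wells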).
The mark [20] stands for this setting: measured here: epithelial PC-3E GFP cell survival.
[21] abbreviates: measured here: mesenchymal TEM4-18 mCherry cell survival.
Setting [22] is: stronger effect = lower value, cell number ratio, induced over uninduced.
The mark [23] stands for this setting: measured here: relative caspase fold change +Dox/-Dox.
Where [24] appears, read: measured here: total cells with miR-34 induction, stronger effect = lower value.
The mark [25] stands for this setting: measured here: total cells without miR-34 induction.

Values joined by “and” are separate entries in the source; they are usually repeats but may differ in a detail not shown here. Equal values may be shown once. Inconclusive results are not listed. Active and inactive are the calls of the source. Unless noted, how the calls were made is not given here.

As for `Oc1cc2c(cc1O)C1c3ccc(O)c(O)c3OCC1(O)C2` (configuration not stated), the red/green cell ratio (normalised) in [1] is 1.05 (inactive). For the same compound, the normalised cell number in [1] (setting [20]) is 1.12; in test [1] (setting [21]), 1.18. Further, the result in test [2], in [3], in test [4] and in test [5] was inactive.
Turning to `C=C1CC2C3C=C(C)C4=CC(=O)CC[C@]4(C)C3CC[C@]2(C)[C@@]1(OC(C)=O)C(C)=O` (some centres not stated), the red/green cell ratio (normalised) in test [1] is 1.26 (inactive). The results for the normalised cell number in test [1] (setting [20]) and in test [1] (setting [21]) were 0.99 and 1.24, respectively. In addition, the fold change was 0.949 (inactive) in test [6] (setting [22]) and 1.45 in [6] (setting [23]). Further, the figures for the cell count in [6] (setting [24]) and in test [6] (setting [25]) were 4400 and 4640, respectively.
For orientation: viability means a read-out of living cells in per cent, often relative to untreated cells. For the compound `C[C@]12CCC3c4ccc(O)cc4CCC3C1CCC2=O` (some centres not stated), the parasite load remaining in [7] was 83.7% (inactive) and 77.8% (inactive). Moreover, the viability in [7] is 75.2% and 91.3%. Further, in test [1], the red/green cell ratio (normalised) is 0.96 (inactive). Besides, the normalised cell number in [1] (setting [20]) turned out to be 1.03; in test [1] (setting [21]), 0.99. Also, the compound was called inactive in test [8], in test [2], in test [3], in test [9], in test [4] and in test [10]. Besides, the compound was classed as inactive in test [5]. Further, the fold change is 1.01 (inactive) in test [6] (setting [22]) and 1.48 in [6] (setting [23]). The results for the cell count in test [6] (setting [24]) and in [6] (setting [25]) were 10400 and 10300, respectively.
Broadly, the inhibition is the drop in the measured response relative to a control, in per cent. As to `CC1CC2C3CCC4=CC(=O)C=C[C@]4(C)[C@@]3(F)[C@@H](O)C[C@]2(C)[C@@]1(O)C(=O)CO` (some centres not stated), the period change in [11] is -0.45 h (inactive). The parasite load remaining in test [7] is 123% (inactive). Also, in test [7], the viability came to 71.5%. The inhibition in test [12] is -1% (inactive). Also, the fluorescence ratio (interference) in test [13] was 1 (inactive). Besides, the red/green cell ratio (normalised) in test [1] is 1.04 (inactive). In addition, the normalised cell number in test [1] (setting [20]) was determined as 1.32; in test [1] (setting [21]), 1.37. Further, the outcome in [2], in test [14], in test [3], in test [4] and in test [15] was inactive. The fold change in test [6] (setting [22]) was 0.94 (inactive); in test [6] (setting [23]), 1.79. Further, the cell count is 7510 in [6] (setting [24]) and 7990 in test [6] (setting [25]). Further, the z-score in test [16] is 1.44 (inactive).
For orientation: remaining activity means the activity still measured, relative to the control. For the compound `CC(C)NC[C@H](O)COc1cccc2ccccc12`, the period change in [11] is 0.145 h (inactive). Further, the parasite load remaining in [7] was 76% (inactive) and 69.1% (inactive) and 147% (inactive). In test [7], the viability was 78.7% and 93.4% and 161%. Besides, the inhibition in test [12] was -3% (inactive). In addition, the fluorescence ratio (interference) in [13] was 1 (inactive). For the same compound, the red/green cell ratio (normalised) in test [1] was 1.36 (inactive). Besides, the normalised cell number in [1] (setting [20]) was determined as 1; in test [1] (setting [21]), 1.37. Also, the remaining activity in [17] was 97% (inactive). In addition, the fold fluorescence in test [18] is 1.64 [at 192.8 µM] (inactive). The compound was classed as inactive in test [15]. Moreover, the z-score is -0.245 (inactive) in [19] (MELAS cybrid survival, CellTiter-Glo 48 h, stronger effect = higher value); -0.593 in test [19] (Rieske KO mouse fibroblast survival, CellTiter-Glo 72 h); -0.055 (inactive) and 0.085 (inactive) and -0.035 (inactive) in [16].
